# A selection: hits, their analogues and other compounds. The true share with any hit is near 11%.
# Tau FP inhib: blocks human tau fibril formation measured by polarization; K18 P301L tau heparin fibrillization, Alexa594 FP, 6 h; Potency, µM (top dose mostly 57.7 µM), for the others: at the highest dose activity, negative = inhibition, hits mostly inhibitors; actives 0.39% (n = 280,000); also: potency is read from the fitted curve at half-maximal effect; nearly all actives have a fitted effect of over 55% in size
# Target sequence (P10636 561-689 P618L limits assumed): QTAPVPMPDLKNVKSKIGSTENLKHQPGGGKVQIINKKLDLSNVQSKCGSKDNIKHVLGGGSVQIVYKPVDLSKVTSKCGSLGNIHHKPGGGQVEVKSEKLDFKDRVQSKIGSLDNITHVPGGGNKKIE
#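 Steps: dispense K18 P301L tau (15 uM plus 0.24 uM Alexa 594 tracer, final) in pH 7 sodium acetate; add compound; add heparin (20 uM final); incubate 6 hr, 37 C; add ThT (30 uM final); after 1 hr ambient, read FP.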
# Tau fibril ThT: blocks human tau fibril formation measured by thioflavin T. AID 1460. P10636. actives 2.1% (n = 270,000). recombinant tau K18 P301L, heparin-induced fibrillization, ThT fluorescence. Potency, µM (top dose mostly 57.4 µM), for inactives: top-dose activity, negative = inhibition, usual class: inhibitors; also: potency is read from the fitted curve at half-maximal effect; nearly all actives have a fitted effect of over 55% in size
#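 Using a mix of unlabeled (15 uM) and Alexa 594-labeled (0.24 uM) tau K18 P301L, heparin-triggered fibrillization over 6 hr at 37 C was scored by ThT fluorescence.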
# Tau fluor cs: counter-screen for tau fibril formation inhibitors | AID 1463 | tau K18 P301L (four-repeat tau fragment) Alexa594 fluorescence, heparin fibrillization | actives 0.93% (n = 280,000) | Potency, µM (top dose mostly 57.7 µM), for inactives: at the highest dose activity change, negative = decrease; also: potency is read from the fitted curve at half-maximal effect; nearly all actives have a fitted effect of over 55% in size
#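 Human K18 P301L tau (15 uM unlabeled plus 0.24 uM Alexa 594-labeled, final) in 100 mM sodium acetate pH 7 was mixed with compound and 20 uM heparin and incubated 6 hr at 37 C.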
# Sfp inh: blocks B. subtilis Sfp PPTase activity; Biochemical Sfp PPTase activity, qHTS; Potency, µM, for the others: largest response in the series, negative = inhibition, actives largely listed as inhibitors; Q9F4F7; actives 3.5% (n = 310,000);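 also: the enzyme is Sfp with the accession as filed and its product quenches rhodamine fluorescence; potency is read from the fitted curve at half-maximal effect; 0% = enzyme reaction without inhibitor and -100% = no enzyme wells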
#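 Sfp 15 nM + cpd, 15 min RT; start w/ rhodamine-CoA 5 uM, BHQ-2-YbbR 12.5 uM (final); 50 mM Hepes pH 7.6, 10 mM MgCl2, 0.01% NP-40, 0.01% BSA; read 525/598 nm at 0 and 30 min.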
# G9a block: G9a (human) methyltransferase inhibition. Q96KQ7. G9a H3K9 monomethylation, AlphaScreen, 2 h. Potency, µM (titrated, usually from 102 µM), for inactives: at the top dose activity, negative = inhibition, hits mostly inhibitors. actives 8.8% (n = 350,000); also: potency is read from the fitted curve at half-maximal effect; nearly all actives have a fitted effect of over 75% in size
# Target sequence (Q96KQ7 913-1193 limits assumed): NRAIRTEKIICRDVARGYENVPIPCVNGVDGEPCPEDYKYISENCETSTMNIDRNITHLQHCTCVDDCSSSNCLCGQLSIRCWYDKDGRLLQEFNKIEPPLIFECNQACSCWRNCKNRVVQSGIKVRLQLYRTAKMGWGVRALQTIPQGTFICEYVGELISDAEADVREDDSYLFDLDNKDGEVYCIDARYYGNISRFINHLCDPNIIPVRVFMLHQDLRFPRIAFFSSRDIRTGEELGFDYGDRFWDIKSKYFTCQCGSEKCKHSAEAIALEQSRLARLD
#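 Chemiluminescent proximity detection of H3K9 monomethylation, read after 10 min bead incubation in the dark. Reaction: 20 nM G9a, 500 nM biotin-H3K9 peptide, 20 uM SAM cofactor, 2 h, room temperature, following 15 min enzyme-compound preincubation.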
# Coupling enz: counter-screen for Giardia aldolase inhibitors: coupling enzyme system; coupling enzyme system counterscreen, AmpLite Red fluorescence; activity change, negative = inhibition, % at 58.2 µM, hits read low; actives 0.67% (n = 290,000); AID 2472; in the data active = activity change below about -30%
#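 Activity here indicates interference with the coupling reaction, not aldolase inhibition. Compounds at 57.5 uM final met coupling enzymes for 10 min at RT; substrate and AmpLite Red detection followed, with a 525/598 nm fluorescence read after 20 min.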
# Active calls of the source: *; ? = inconclusive; · = no result shown; ! = not confirmed by another sample; [ ] = remark or other dose. Unless noted, calls follow the shape of the dose curve; as a rule, active = well fitted curve in the direction sought with a large enough effect; inconclusive = small, poorly fitted or top-dose-only effect, or another doubt; inactive = no such curve, though single readings can be large; an effect the other way counts as inactive or inconclusive. Unless noted, % is scaled to controls: 0 for no effect and ±100 for the full control effect.
SMILES,Tau FP inhib,Tau fibril ThT,Tau fluor cs,Sfp inh,G9a block,Coupling enz
Cc1cc(C=C2C(=O)NC(=O)NC2=O)c(C)n1-c1ccc2c(c1)OCO2,?,?,-29.1%,-6.6%,?,-2.1
CC1CN(c2ccccc2)NC1=O (configuration not stated),-0.8%,2.1%,-1.0%,10.5%,35.5µM*,1.8
CCC(/C=C/C(C)C1CCC2C3CC=C4CC(O)CC[C@@]4(C)C3CC[C@@]12C)C(C)C (some centres not stated),0.1%,-5.4%,-3.1%,30.5%,·,0.9
O=C(c1ccc2c(c1)N(Cc1ccc(F)cc1)CCS2)N1CCC2(CC1)OCCO2,·,·,·,-7.8%,-17.1%,0.3
COc1ccc(-c2nc(CSCC(=O)N3CCN(c4ccc(F)cc4)CC3)c(C)o2)cc1,6.2%,?,-17.3%,·,-48.7%[59 µM],·
CN1C(=O)CCS(=O)(=O)[C@@H]1c1ccc(Cl)cc1,·,·,·,14.2%,4.6%[21.5 µM],-0.3
CC(=O)[C@@]1(O)CC[C@H]2C3CCC4=CC(=O)CC[C@]4(C)C3CC[C@@]21C (some centres not stated),-1.5%,?,-6.2%,·,2.8%[12.7 µM],·
CC(C)(C)c1cc(C=C(C#N)C#N)cc(C(C)(C)C)c1O,?,15.8µM*,?,56.2µM*,12.6µM*,·
CON(C)C(=O)Nc1ccc(Br)cc1,·,·,·,7.9%,·,2.9
CCN1CCN(c2ccc(N)cc2C)CC1,-3.0%,?,-12.6%,13.5%,31.6µM*,-7.1
CCN1CCN(c2ccc(N)cc2)CC1,?,25.1µM*,?,4.7%,39.8µM*,0.3
COc1ccc2[nH]c(C)c(CCNCc3cc(OC)c(OC)c(OC)c3)c2c1,-1.2%,?,-10.6%,44.7µM*,22.4µM*,-11.7
Cc1ccc2[nH]c(C)c(CCNCc3cccnc3)c2c1,·,·,·,-2.3%,50.1µM*,0.0
C/C=C1/C[C@@H](C)[C@](O)(CO)C(=O)OCC2=CCN3CC[C@@H](OC1=O)C23 (some centres not stated),-7.2%,-12.4%,-15.1%,1.0%,·,2.4
COc1cc(-c2ccc(-[n+]3nc(-c4ccccc4)nn3-c3ccc([N+](=O)[O-])cc3)c(OC)c2)ccc1-[n+]1nc(-c2ccccc2)nn1-c1ccc([N+](=O)[O-])cc1,·,·,·,7.8%,?,·
CN1CCN(c2ccc3nccnc3c2)CC1,-10.5%,1.2%,0.4%,6.4%,?,-4.8
Cc1cccc(N2C(=O)NC(=O)/C(=C/c3cc4c(cc3[N+](=O)[O-])OCO4)C2=O)c1,1.5%,?,-6.3%,35.5µM*,8.91µM*,1.7
CN(C)c1ccc(C=C(C#N)C#N)cc1,-0.3%,?,-6.9%,21.1%,6.9%[59 µM],-1.0
N/C(=N\N=C/c1ccc(-c2ccc(O)c(C(=O)O)c2)o1)N[N+](=O)[O-],-4.2%,4.47µM*,?,50.1µM*,25.1µM*,-3.6
CN(C)P(=NC(=S)c1cccn1C)(N(C)C)N(C)C,-0.4%,-6.7%,-3.2%,-24.3%,10µM*,-2.8
O=C(/C=C\c1ccc(Cl)cc1)N[C@@]12CCC(=O)[C@@H]3Oc4c(O)ccc5c4[C@@]31CCN(CC1CC1)[C@@H]2C5,-0.9%,-0.8%,-9.8%,17.7%,·,1.8
c1ccc(SSc2ccccc2)cc1,12.6µM*,25.1µM*,-19.0%,?,16.4%[59 µM],5.5
CCc1ccc(/C=C(/C#N)C(N)=S)cc1,-5.5%,-15.4%,-14.0%,?,8.91µM*,-2.7
CC(C)CC(CN)CC(=O)O (configuration not stated),-6.0%,1.7%,0.5%,19.5%,-2.0%[2.33 µM],0.9
CN1CCN(c2ccc(N)cc2)CC1,?,25.1µM*,?,9.4%,12.6µM*,-10.2
SMILES,Tau FP inhib,Tau fibril ThT,Tau fluor cs,Sfp inh,G9a block,Coupling enz
O=C1NC(=O)C(=Cc2cc3c(cc2[N+](=O)[O-])OCO3)C(=O)N1,28.2µM*,12.6µM*,-18.0%,-88.6%,7.94µM*,-0.4
CN1CCN(c2ccc(C=O)cc2)CC1,3.1%,0.4%,-2.6%,24.8%,-27.6%[59 µM],-0.2
CCN(CC)c1ncnc2c1ncn2[C@@H]1O[C@@H](COP(=O)(O)OP(=O)(O)C(Br)(Br)P(=O)(O)O)[C@H](O)[C@H]1O,2.5%,0.9%,0.1%,-14.9%,·,5.9
CN1CCC23CCCC[C@H]2C1Cc1ccc(O)cc13 (some centres not stated),?,?,?,·,24.4%[12.7 µM],·
COc1ccc(C2CC(c3c(O)n(C4CCCCC4)c(=O)[nH]c3=O)=Nc3ccccc3S2)cc1 (configuration not stated),7.1%,?,-20.3%,·,6.8%[59 µM],·
Cc1cc(C)cc(Oc2nc3ccccn3c(=O)c2/C=C(\C#N)c2nc3ccccc3s2)c1,-12.0%,?,-18.5%,·,3.55µM*,·
Brc1c(NC2=NCCN2)ccc2nccnc12,?,?,-12.1%,-8.1%,18.9µM*!,-21.2
Cc1cccc(Oc2nc3c(C)cccn3c(=O)c2/C=C(\C#N)c2nc3ccccc3s2)c1,-11.0%,?,-9.2%,·,-29.4%[59 µM],·
COc1ccc2[nH]c(C)c(CCN3CCC(=O)C(C)C3C)c2c1 (configuration not stated),8.8%,?,-18.1%,5.0%,?,-16.2
COc1ccc(CNCCc2c(C)[nH]c3ccc(OC(F)(F)F)cc23)c(OC)c1,·,·,·,?,44.7µM*,-0.5
CN1CCN(c2ccc(N)c(N3CCN(C)CC3)c2)CC1,?,28.2µM*,?,-12.9%,?,-39.4*
Cc1ccc(CN2CCSc3ccc(C(=O)N4CCC5(CC4)OCCO5)cc32)cc1,·,·,·,-9.5%,50.1µM*,0.3
O=C(C1CC(c2ccccc2O)=NO1)N1CCC2(CC1)OCCO2 (configuration not stated),3.4%,-8.9%,-11.5%,3.0%,50.1µM*,1.1
O=C(Nc1ccc(Br)cc1)c1cc(Br)cc(Br)c1O,13.0%,12.6µM*,?,-2.0%,2.8%[59 µM],-14.9
C[C@]12CC[C@H]3[C@@H](CCC4=CC(=O)CC[C@@]43C)[C@@H]1CC[C@@H]2C(=O)CO,12.0%,?,-14.7%,79.4µM*,?,-5.6
N#CC(=Cc1ccc(O)c(O)c1)C(N)=S,?,?,-21.8%,·,5.01µM*,·
CCN1CCN(c2ccc(NC(C)=O)cc2Cl)CC1,0.5%,-8.3%,-2.4%,10.9%,2.1%,4.6
Nc1c(C(=O)Nc2cccc(F)c2)sc2nc(-c3cccs3)ccc12,?,?,?,·,-1.0%[59 µM],·
C[n+]1c(-c2ccccc2)c2cc(N)ccc2c2ccc(N)cc21,·,·,·,-5.5%,?,-38.6*
COc1ccc(/C=N/N=C(/N)N[N+](=O)[O-])c(OC)c1,?,-14.7%,-16.9%,3.7%,18.6%[59 µM],1.0

# Screens as filed in PubChem BioAssay.
